The subject of assay [1] is Aerobactin synthetase IucA (Klebsiella pneumoniae). The experiment in a line: IucA aerobactin synthetase inhibitors, biochemical, Tocris library, absorbance (AID 1345561; call rule not given here;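 note: 100% = enzyme without compound and 0% = no enzyme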). Particulars: purified IucA enzyme assay, absorbance (OD) read-out; stronger effect = lower value;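 tested at 8 µM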.
Assay [2] can be described thus: sensitizers of A549 cells to miR-34 induction, primary screen, imaging, A549 dox-inducible miR-34, nuclei and caspase counts (AID 1347080). Particulars: A549 miR-34 inducible, Hoechst nuclei count, 48 h.
Assay [3] is described as follows: viability rescue of complex I mutant cybrids, primary screen, cell-based, galactose medium, ATP luminescence (AID 1645843;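 active = z-score of at least 1.8 in each of two replicates, scored against plate mean and spread of sample wells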;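 note: positive z means more ATP and so rescue of galactose-driven cybrid death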). Conditions: complex I mutant cybrid cells, 72 h, stronger effect = higher value.
Where [4] appears, read: stronger effect = lower value, cell number ratio, induced over uninduced.
Setting [5] is: measured here: relative caspase fold change +Dox/-Dox.
[6] abbreviates: measured here: total cells with miR-34 induction, stronger effect = lower value.
Setting [7] is: measured here: total cells without miR-34 induction.

Several values for one entry are separate records, joined by “and”; a condition that tells them apart may be missing. Equal entries are not always repeated. Activity calls are given as the source filed them.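 Rule for the calls, unless noted: active = compounds whose cell count with miR-34 switched on is under 0.7 times the count with it off; inactive = the rest.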

For `OC12C3C4CC5C6C4C1C6C(C53)N2CCc1cccc(F)c1` (stereo not given), in assay [1], the remaining activity is 98.4% (inactive). For the same molecule, the fold change in assay [2] (setting [4]) is 0.838 (inactive); in assay [2] (setting [5]), 1.86. The cell count in assay [2] (setting [6]) turned out to be 7940; in assay [2] (setting [7]) it was 9480. The z-score in assay [3] was 0.295 (inactive).
As to `CCCOc1ccc2[nH]cc(C3=CCNCC3)c2n1`, in assay [1], the remaining activity was 119% (inactive). Further, the fold change in assay [2] (setting [4]) was 0.982 (inactive); in assay [2] (setting [5]), 0.876. For the same molecule, the cell count was determined as 9040 in assay [2] (setting [6]) and 9210 in assay [2] (setting [7]). Besides, the z-score in assay [3] was -0.37 (inactive).
Regarding `O=C1CN=C(c2cccc(Br)c2)c2oc3ccccc3c2N1`, the remaining activity in assay [1] was 121% (inactive). The fold change in assay [2] (setting [4]) is 1.01 (inactive); in assay [2] (setting [5]), 1.75. Moreover, the results for the cell count in assay [2] (setting [6]) and in assay [2] (setting [7]) were 2110 and 2080, respectively. In addition, in assay [3], the z-score was -0.285 (inactive).
`Cc1nnc2ccc(-c3cccc(C(F)(F)F)c3)nn12`: the remaining activity in assay [1] is 126% (inactive). The values for the fold change in assay [2] (stronger effect = lower value) and in assay [2] (setting [5]) were 0.912 (inactive) and 0.497, respectively. Further, the cell count turned out to be 9060 in assay [2] (setting [6]) and 9940 in assay [2] (setting [7]). Further, in assay [3], the z-score was 0.155 (inactive).
With `O=C(CCCN1CCC2(CC1)C(=O)N(Cc1cccc(F)c1)CN2c1ccccc1)c1ccc(F)cc1`, in assay [1], the remaining activity was 109% (inactive). Further, the fold change in assay [2] (setting [4]) is 1.27 (inactive); in assay [2] (setting [5]), 1. Moreover, the cell count is 1590 in assay [2] (setting [6]) and 1250 in assay [2] (setting [7]). The z-score in assay [3] was -1.2 (inactive).
For `CN1CC[C@@H]2CN3CCc4cccc(c43)[C@@H]2C1`, the remaining activity in assay [1] is 120% (inactive). Moreover, the fold change in assay [2] (setting [4]) was 0.917 (inactive); in assay [2] (setting [5]) it was 0.673. For the same molecule, the cell count in assay [2] (setting [6]) is 8120; in assay [2] (setting [7]), 8850. Further, the z-score in assay [3] was -0.34 (inactive).
Turning to `OC(Cc1ccncc1)C(Cl)(Cl)Cl` (stereo not given), the remaining activity in assay [1] was 118% (inactive). For the same molecule, the fold change in assay [2] (setting [4]) was 0.921 (inactive); in assay [2] (setting [5]), 0.736. Further, the results for the cell count in assay [2] (setting [6]) and in assay [2] (setting [7]) were 9270 and 10100, respectively. For the same molecule, the z-score in assay [3] was -0.53 (inactive).
`c1ccc(CC(c2ccccc2)N2CCCCC2)cc1` (stereo not given): in assay [1], the remaining activity is 103% (inactive). Also, the fold change was 0.958 (inactive) in assay [2] (stronger effect = lower value) and 0.814 in assay [2] (setting [5]). Also, the cell count is 9440 in assay [2] (setting [6]) and 9860 in assay [2] (setting [7]). In assay [3], the z-score was -0.99 (inactive).
Regarding `Cc1o[nH]c(=O)c1C[C@H](N)C(=O)O`, in assay [1], the remaining activity is 106% (inactive). Moreover, the fold change was 1.04 (inactive) in assay [2] (setting [4]) and 0.71 in assay [2] (setting [5]). The cell count in assay [2] (setting [6]) is 9160; in assay [2] (setting [7]), 8800. Moreover, in assay [3], the z-score is 0.59 (inactive).
On to `c1ccc(C2CNCc3ccccc32)cc1` (stereo not given), for which the remaining activity in assay [1] is 117% (inactive). For the same molecule, the fold change in assay [2] (setting [4]) is 0.949 (inactive); in assay [2] (setting [5]) it was 0.998. The cell count in assay [2] (setting [6]) worked out at 8070; in assay [2] (setting [7]), 8500. Further, the z-score in assay [3] was -0.455 (inactive).
Take `NC1(c2ccccc2Cl)CCCCC1=O` (stereo not given): the remaining activity in assay [1] is 88.2% (inactive). Further, the fold change in assay [2] (stronger effect = lower value) is 0.898 (inactive); in assay [2] (setting [5]), 1.86. Further, the cell count in assay [2] (setting [6]) amounted to 9020; in assay [2] (setting [7]) it was 10000. In addition, the z-score in assay [3] was 1.53 (inactive).
On to `CCCCC1(C2CCCC2)Cc2cc(OCCCC(=O)O)c(Cl)c(Cl)c2C1=O` (stereo not given), for which, in assay [1], the remaining activity is 98.2% (inactive). In addition, the results for the fold change in assay [2] (setting [4]) and in assay [2] (setting [5]) were 0.969 (inactive) and 0.91, respectively. The results for the cell count in assay [2] (setting [6]) and in assay [2] (setting [7]) were 7490 and 7730, respectively. The z-score in assay [3] is 3.13 (active).
As for `CC(=O)[C@H]1CC[C@H]2[C@@H]3CCC4C[C@](C)(O)CC[C@]4(C)[C@H]3CC[C@]12C` (stereo not given in full), in assay [1], the remaining activity was 103% (inactive). In addition, the fold change in assay [2] (stronger effect = lower value) was 0.92 (inactive); in assay [2] (setting [5]), 1.5. Besides, the cell count in assay [2] (setting [6]) was determined as 8730; in assay [2] (setting [7]), 9490. Moreover, the z-score in assay [3] is -0.285 (inactive).
For the molecule `O=C1CSC(c2ccccc2Cl)c2cc(Cl)ccc2N1` (stereo not given), the remaining activity in assay [1] is 115% (inactive). The fold change was 0.848 (inactive) and 0.875 (inactive) in assay [2] (stronger effect = lower value); 1.12 and 0.874 in assay [2] (setting [5]). For the same molecule, the cell count was 2450 and 7360 in assay [2] (setting [6]); 2880 and 8400 in assay [2] (setting [7]). Besides, in assay [3], the z-score is -0.095 (inactive).
Regarding `Ic1cncc(OC[C@@H]2CCN2)c1`, the remaining activity in assay [1] is 118% (inactive). For the same molecule, the fold change in assay [2] (setting [4]) is 0.934 (inactive); in assay [2] (setting [5]) it was 0.549. Moreover, the cell count in assay [2] (setting [6]) came out at 9660; in assay [2] (setting [7]), 10300. Moreover, the z-score in assay [3] is -0.135 (inactive).
In the case of `N[C@]1(C(=O)O)CC[C@@H](C(=O)O)C1` (racemic), the remaining activity in assay [1] was 103% (inactive). In addition, the fold change in assay [2] (setting [4]) was 0.971 (inactive); in assay [2] (setting [5]), 0.73. In addition, the cell count in assay [2] (setting [6]) was 7990; in assay [2] (setting [7]) it was 8230. In addition, the z-score in assay [3] was 0.095 (inactive).
Consider `O[C@H]1[C@H](O)[C@@H](O)CN2CC[C@H](O)[C@H]12`, for which the remaining activity in assay [1] was 107% (inactive). The fold change in assay [2] (stronger effect = lower value) is 0.875 (inactive) and 0.917 (inactive); in assay [2] (setting [5]), 1.02 and 1.4. Moreover, the cell count in assay [2] (setting [6]) was 4910 and 9170; in assay [2] (setting [7]) it was 5610 and 10000. The z-score in assay [3] was 0.34 (inactive).
Consider `Cc1ccc2c(c1)Cc1c(C(=O)NN3CCCCC3)nn(-c3ccc(Cl)cc3Cl)c1-2`, for which the remaining activity in assay [1] is 102% (inactive). The fold change in assay [2] (setting [4]) was 0.912 (inactive); in assay [2] (setting [5]) it was 1.23. The cell count was determined as 5690 in assay [2] (setting [6]) and 6240 in assay [2] (setting [7]). Moreover, in assay [3], the z-score was -0.67 (inactive).
With `O=C1Nc2cc(Cl)c(Cl)cc2N2CCNCC12` (stereo not given), the remaining activity in assay [1] is 125% (inactive). The figures for the fold change in assay [2] (setting [4]) and in assay [2] (setting [5]) were 0.949 (inactive) and 0.693, respectively. Moreover, the cell count was 8510 in assay [2] (setting [6]) and 8970 in assay [2] (setting [7]). The z-score in assay [3] is -0.265 (inactive).
Take `COC(=O)CN1CN(c2ccccc2)C2(CCN(Cc3ccc4ccccc4c3)CC2)C1=O`: the remaining activity in assay [1] was 120% (inactive). Moreover, the fold change was 0.912 (inactive) in assay [2] (setting [4]) and 0.824 in assay [2] (setting [5]). For the same molecule, the figures for the cell count in assay [2] (setting [6]) and in assay [2] (setting [7]) were 8960 and 9820, respectively. Further, the z-score in assay [3] is 0.375 (inactive).

These data come from PubChem BioAssay.
